Screens as filed in PubChem.
Compounds with a hit are over-represented: about 4.2% of the library has one in this group of screens.
NALP1 yeast inh – blocks the NALP1 inflammasome reconstituted in yeast | S. cerevisiae NALP1/ASC/caspase-1 growth, X-gal OD620, 72 h | inhibition, % at 10 µM | 280,000 compounds, 0.61% hits | AID 2071; in the data active = inhibition mostly above about 24%, no sharp cut-off; inactive = mostly below about 32%
V-ATPase pHluor – alters yeast V-ATPase proton transport | S. cerevisiae, pHLuorin cytosolic pH fluorescence | response, % at 10 µM | 350,000 compounds, 0.37% hits | AID 504577; in the data active = response mostly above about 7.3%, no sharp cut-off; inactive = mostly below about 5.4%; note: actives read high
TIM10 inh – growth inhibitors of TIM10 yeast strain | S. cerevisiae TIM10 strain growth, BacTiter-Glo luminescence, 24 h | inhibition, % at 10 µM | 330,000 compounds, 1.4% hits;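 active = inhibition of 40% or more at the single tested concentration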;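 note: wild-type TIM10 isogenic control strain grown at permissive 25 °C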
tim10-1 inh – growth inhibitors of tim10-1 mutant yeast. S. cerevisiae tim10-1 ts strain growth, BacTiter-Glo, 24 h. AID 463190. inhibition, % at 20 µM. 330,000 compounds, 2.2% hits;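 active = inhibition of at least 40%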;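 note: mutant grown at 25 °C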
tim23-1 inh – growth inhibitors of tim23-1 mutant yeast | S. cerevisiae tim23-1 growth, BacTiter-Glo luminescence, 24 h | inhibition, % at 20 µM | 330,000 compounds, 1.3% hits | AID 463212;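 active = growth inhibition of the mutant yeast at or above 50%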;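 note: temperature-sensitive mutant grown at 25 °C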
NLRP3 yeast inh – blocks the NALP3 inflammasome reconstituted in yeast; Yeast reconstituted NLRP3/ASC/caspase-1, beta-gal luminescence, 24 h; 330,000 compounds, 0.39% hits; inhibition, % at 10 µM;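 active = inhibition of 50% or more; inactive = inhibition below 50%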
TIM10 conf – confirmation of TIM10 yeast growth inhibitors; shares compounds with TIM10 inh; S. cerevisiae tim10 strain growth, BacTiter-Glo luminescence, 24 h; inhibition, % at 10 µM; 4,600 compounds, 63% hits; AID 463215;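 active = inhibition of yeast growth at or above a set limit in either of two replicates at 10 µM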; note: this counterscreen used the strain with wild-type TIM10
tim23-1 confirm – tim23-1 yeast growth inhibition, confirmed; shares compounds with tim23-1 inh; 4,400 compounds, 83% hits; inhibition, % at 20 µM; S. cerevisiae tim23-1 growth, BacTiter-Glo luminescence, 24 h;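 active = inhibition above about 39% in either of two replicate wells at 20 µM, limit read from the data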;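 note: temperature-sensitive tim23-1 mutant grown at 25 °C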
Each line names hits and unclear results; the compound was inactive in the other large screens (follow-up assays come after a bar, where shown).

COc1ccc2cc3cc(C(=O)N4CCCCCC4)oc3nc2c1	none
O=C(O)C1CCC(Cn2c(SCc3cc(=O)n4cc(Cl)ccc4n3)nc3ccsc3c2=O)CC1 (stereo not drawn)	none
CCOC(=O)c1c(C)[nH]c(C(=O)COC(=O)COc2ccccc2C=O)c1C	TIM10 inh 53.3, tim23-1 inh 53.7 | TIM10 conf 51.1 | tim23-1 confirm 62.3
COc1ccccc1NC(=O)CN1CCC(n2nnc3cc(F)ccc32)CC1	none
Cc1ccc(/C=C/C(=O)c2ccc([N+](=O)[O-])o2)cc1	TIM10 inh 67.9, tim23-1 inh 57.3 (no result: NALP1 yeast inh, V-ATPase pHluor) | TIM10 conf 78.0 | tim23-1 confirm inactive
O=C(Nc1cc(Cl)cc(Cl)c1)N1CCCC1	TIM10 inh 48.4, tim23-1 inh 53.7 | TIM10 conf inactive | tim23-1 confirm 45.6
CC1=C(C(N)=O)C(c2ccc(Cl)cc2)n2nc(CCCO)nc2N1 (stereo not drawn)	none
COCCn1c(SCc2nc3ccccc3c(=O)[nH]2)nc2ccccc2c1=O	none
O=C(Nc1ccc2nc(-c3ccccc3)[nH]c2c1)c1cccs1	TIM10 inh 46.8, tim23-1 inh 59.4 | TIM10 conf inactive | tim23-1 confirm 69.2
CC(OC(=O)c1cccc([N+](=O)[O-])c1)C(=O)NCc1ccc2c(c1)OCO2 (stereo not drawn)	none
O=C(Nc1nc2ccccc2s1)C1c2ccccc2Oc2ccccc21	TIM10 inh 45.1, tim23-1 inh 51.1 | TIM10 conf 45.9 | tim23-1 confirm 57.5
CN1CCc2cc3c(c4c2[C@H]1[C@H](O)c1ccccc1-4)OCO3	TIM10 inh 53.1, tim23-1 inh 57.9 | TIM10 conf 68.1 | tim23-1 confirm 62.6
c1ccc2c(c1)CCN(Cc1nnnn1Cc1ccc3c(c1)OCO3)C2	none
O=C(Nc1nc(-c2ccccc2)cs1)c1cccs1	TIM10 inh 43.6, tim23-1 inh 53.4 | TIM10 conf inactive | tim23-1 confirm 54.6
O=C1NC(=Nc2ccccc2)S/C1=C/c1cccs1	TIM10 inh 48.7, tim23-1 inh 61.5 | TIM10 conf 31.9 | tim23-1 confirm 72.5
Cc1cc2oc(=O)c3c(c2cc1OC(=O)c1ccco1)CCCC3	none
CCC(C)c1ccc(NC(=O)c2cccs2)cc1 (stereo not drawn)	TIM10 inh 51.8, tim23-1 inh 72.5 | TIM10 conf 44.9 | tim23-1 confirm 73.0
COc1ccc(N2CCN(CC(=O)c3ccccc3)CC2)cc1	none
COc1ccc(OC)c(N/C=C/C(=O)c2ccccc2)c1	TIM10 inh 44.3, tim23-1 inh 62.0 | TIM10 conf inactive | tim23-1 confirm 82.8
FC(F)(F)c1cccc(NC(=S)NNC(=S)Nc2ccc(Cl)cc2)c1	TIM10 inh 58.9, tim23-1 inh 64.9 (no result: NALP1 yeast inh, V-ATPase pHluor) | TIM10 conf 73.2 | tim23-1 confirm inactive
Nc1nc2c(s1)CCCCCCCCCC2	none
CCn1c(/C=C/c2ccccc2)nc2ccccc21	none
Oc1c(Br)cc(Br)cc1C=Nc1ccc2c(c1)OCCO2	TIM10 inh 55.7, tim23-1 inh 83.7 | TIM10 conf 34.2 | tim23-1 confirm 91.6
COc1ccc(C(=O)/C=C/C(=O)N(CC(=O)NC2CCCCC2)Cc2cccs2)c(O)c1	TIM10 inh 49.3, tim23-1 inh 62.3 | TIM10 conf 46.5 | tim23-1 confirm 36.3
COc1ccc(N=N/C(=C\O)C(=O)c2cccs2)cc1	TIM10 inh 55.0, tim23-1 inh 76.4 | TIM10 conf 58.5 | tim23-1 confirm 64.6
CCOc1ccc(C=NN2CCCCCC2)cc1OCC	none (no result: NALP1 yeast inh, TIM10 inh, tim10-1 inh, tim23-1 inh, NLRP3 yeast inh)
CCc1ccc(-c2cc(C(=O)N3N=C(C(F)F)CC3(O)C(F)F)c3ccccc3n2)cc1 (stereo not drawn)	TIM10 inh 48.5, tim23-1 inh 53.7 | TIM10 conf inactive | tim23-1 confirm inactive
Cc1ccc(-c2cn(-c3ccccc3F)c(=S)[nH]2)cc1	TIM10 inh 44.6, tim23-1 inh 61.2 | TIM10 conf 46.8 | tim23-1 confirm 47.6
Cc1ccc(S(=O)(=O)NN=C2CC3CCC2(C)C3(C)C)cc1 (stereo not drawn)	none (no result: NALP1 yeast inh, TIM10 inh, tim10-1 inh, tim23-1 inh, NLRP3 yeast inh)
CCOC(=O)Nc1ccc(Oc2ccccc2)cc1	none
Oc1c(Br)cc(Br)cc1C=Nc1ccc2c(c1)OCO2	TIM10 inh 66.4, tim23-1 inh 82.5 | TIM10 conf 51.5 | tim23-1 confirm 72.0
Cc1cccc(N2CCN(S(=O)(=O)c3ccc4c(c3)NC(=O)CS4)CC2)c1C	TIM10 inh 40.2, tim23-1 inh 62.5 | TIM10 conf 35.5 | tim23-1 confirm inactive
c1ccc(NCc2nc3ccccc3n2CCOc2ccccc2)cc1	TIM10 inh 42.6, tim23-1 inh 52.5 | TIM10 conf 50.0 | tim23-1 confirm 52.0
COc1cc(C(=S)N2CCOCC2)cc(OC)c1OC(=O)c1ccccc1[N+](=O)[O-]	none
O=C(Oc1coc(CSc2ncccn2)cc1=O)c1ccccc1[N+](=O)[O-]	TIM10 inh 59.3, tim23-1 inh 61.7 | TIM10 conf 51.5 | tim23-1 confirm 49.5
CSc1ccccc1NC(=S)N/N=C/c1cccn1Cc1cccc(C)c1	none
CCOC(=O)C1(Cc2ccc(Cl)cc2)CCN(Cc2nccn2CC)CC1	none
S=C(Sc1ccc(Cl)cc1)Sc1ccc(Cl)cc1	TIM10 inh 47.4, tim23-1 inh 73.1 (no result: NALP1 yeast inh, V-ATPase pHluor) | TIM10 conf 42.4 | tim23-1 confirm 76.8
Cc1ccc(/C=N/NC(=O)c2c(-c3ccccc3)noc2C)c(O)c1	TIM10 inh 43.2, tim23-1 inh 56.7 | TIM10 conf inactive | tim23-1 confirm 41.7
Oc1ccc(Cl)cc1/C=C/c1ccc2cccc(O)c2n1	TIM10 inh 63.5, tim23-1 inh 58.2 | TIM10 conf 62.7 | tim23-1 confirm inactive
CC1COCC(C)N1C(=O)c1cccnc1 (stereo not drawn)	none (no result: NALP1 yeast inh, TIM10 inh, tim10-1 inh, tim23-1 inh, NLRP3 yeast inh)
Cc1cc(C)n(CC(=O)NNC(=O)COc2ccc(Br)cc2F)n1	none (no result: NALP1 yeast inh)
CC1C(=O)N2CCCc3cc(S(=O)(=O)N4CCC(C(N)=O)CC4)cc1c32 (stereo not drawn)	none
Cc1ccc(-n2sc3ccccc3c2=O)cc1	TIM10 inh 65.1, tim23-1 inh 59.1 | TIM10 conf inactive | tim23-1 confirm 56.5
CC(=O)Nc1sc2c(c1-c1nc3ccccc3s1)CCN(C(C)C)C2	NALP1 yeast inh 47.8, TIM10 inh 66.3, tim23-1 inh 53.6 | TIM10 conf 63.2 | tim23-1 confirm 59.6
O=C(O)c1c(C(=O)N2N=C3/C(=C/c4ccccc4)CCCC3C2c2ccccc2)cccc1[N+](=O)[O-] (stereo not drawn)	none
Cc1cc(=O)n(Nc2ccccc2)c(O)c1C#N	none (no result: NALP1 yeast inh, TIM10 inh, tim10-1 inh, tim23-1 inh, NLRP3 yeast inh)
